# Experimental data as given in ChEMBL document CHEMBL1201862, “PubChem BioAssay data set” (2004).
# Screen size: about 400,000 compounds; about 2,100 (0.53%) were called active. Another 14% or so got no clear call; they are omitted. How the calls were made is not given here. The sample as a whole holds a higher share of actives than the screen did.
# Biological target: Ataxin-2 (Homo sapiens) (UniProt Q99700)
# Test: qHTS for Inhibitors of ATXN expression.
# Type: functional
# Chain of Ataxin-2 (Homo sapiens) (Q99700 whole entry): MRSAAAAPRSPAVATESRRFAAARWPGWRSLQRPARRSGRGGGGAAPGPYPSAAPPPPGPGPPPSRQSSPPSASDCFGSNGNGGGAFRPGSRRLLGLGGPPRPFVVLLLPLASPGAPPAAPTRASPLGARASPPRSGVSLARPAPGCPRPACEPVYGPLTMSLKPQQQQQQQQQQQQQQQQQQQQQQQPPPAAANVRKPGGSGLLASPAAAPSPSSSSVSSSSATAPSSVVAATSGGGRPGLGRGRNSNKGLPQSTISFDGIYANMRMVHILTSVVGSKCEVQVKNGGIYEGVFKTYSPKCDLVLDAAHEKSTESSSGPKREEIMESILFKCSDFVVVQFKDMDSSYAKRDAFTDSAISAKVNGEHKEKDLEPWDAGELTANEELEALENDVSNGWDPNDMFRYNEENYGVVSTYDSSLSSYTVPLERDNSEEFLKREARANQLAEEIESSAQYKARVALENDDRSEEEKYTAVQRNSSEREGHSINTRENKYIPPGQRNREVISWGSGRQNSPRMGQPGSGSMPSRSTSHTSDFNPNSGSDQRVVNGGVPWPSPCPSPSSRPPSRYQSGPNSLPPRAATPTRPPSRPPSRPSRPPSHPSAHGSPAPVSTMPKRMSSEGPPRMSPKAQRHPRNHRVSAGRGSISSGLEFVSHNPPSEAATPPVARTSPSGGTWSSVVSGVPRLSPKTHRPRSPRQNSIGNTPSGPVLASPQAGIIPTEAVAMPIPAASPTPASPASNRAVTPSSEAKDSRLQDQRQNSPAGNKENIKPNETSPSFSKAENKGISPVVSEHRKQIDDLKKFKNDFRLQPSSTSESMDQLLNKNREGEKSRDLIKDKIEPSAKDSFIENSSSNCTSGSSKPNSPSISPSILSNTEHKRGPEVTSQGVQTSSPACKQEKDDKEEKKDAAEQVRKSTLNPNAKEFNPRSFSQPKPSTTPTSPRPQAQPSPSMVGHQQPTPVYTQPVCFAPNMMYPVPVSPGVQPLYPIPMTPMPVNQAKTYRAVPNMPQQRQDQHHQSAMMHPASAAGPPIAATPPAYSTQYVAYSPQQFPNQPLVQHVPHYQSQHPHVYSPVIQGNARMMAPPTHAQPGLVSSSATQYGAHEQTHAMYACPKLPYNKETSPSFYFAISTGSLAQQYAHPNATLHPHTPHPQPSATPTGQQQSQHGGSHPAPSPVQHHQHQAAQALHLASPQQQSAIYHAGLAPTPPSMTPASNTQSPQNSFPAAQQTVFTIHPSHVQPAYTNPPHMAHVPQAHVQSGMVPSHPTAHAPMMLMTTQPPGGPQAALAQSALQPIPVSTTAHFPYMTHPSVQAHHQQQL
row,SMILES,Potency
1,Cc1cc(NC(=O)Cn2cc([N+](=O)[O-])cn2)n(Cc2ccc(F)cc2)n1,inactive
2,Nc1cccc2c1C(=O)N(C(=O)c1ccc(Cl)c(S(=O)(=O)N3CCCCCC3)c1)C2=O,inactive
3,Cn1ncc2c(ON=C(N)c3ccc(C(C)(C)C)cc3)ncnc21,39.8 µM (active)
4,COc1ccc(/C=N/OCC(=O)N=Nc2c(O)[nH]c3ccc(Br)cc23)cc1,inactive
5,CCCCCC(=O)N1C[C@@H](n2cc(-c3ccc(F)cc3)nn2)[C@H](O)C[C@@H]1c1ccc(Cl)cc1,31.6 µM (active)
6,Cc1nc2nc(-c3ccc(F)cc3)cn2nc1C,inactive
7,Cn1c(=O)nc2n(Cc3ccccc3)c3ccccc3cc-2c1=O,inactive
8,COc1ccccc1-n1nnnc1S(=O)(=O)Cc1ccc(Cl)cc1,25.1 µM (active)
9,O=C(NCc1cccc(C(F)(F)F)c1)c1cccc2c1C(=O)c1ccc(N3CCC(Cc4ccccc4)CC3)cc1S2(=O)=O,inactive
10,O=C(Cc1nc2ccccc2nc1O)c1ccccc1,inactive
11,Cn1c2ccccc2c(=O)c2ccc(F)cc21,inactive
12,Cc1cc(C)n(-c2ccc(C(=O)NCC(=O)Nc3cc(Cl)ccc3Cl)cc2)n1,inactive
13,CSc1c(C#N)c(O)nc2c1CCc1ccccc1-2,inactive
14,CCCc1cnc(Nc2nc(C(N)Cc3ccc(C(F)(F)F)cc3)cs2)nc1 (centres undefined),22.4 µM (active)
15,O=C1CS/C(=N/N=C/c2ccccc2)N1Cc1ccco1,inactive
16,COc1cc(OC)c(NC(C)C(=O)NCc2ccccc2)cc1Cl (centres undefined),inactive
17,CCCN1C(=O)/C(=C/c2c(N3CCNC(=O)C3CC(=O)OCC)nc3c(C)cccn3c2=O)SC1=S (centres undefined),inactive
18,CC(=O)Nc1ccc(NC(=O)COC(=O)c2ccccn2)cc1,inactive
19,S=C(c1ccc(-c2ccc(Br)cc2)o1)N1CCCCC1,inactive
20,CSc1ncc(C(=O)Nc2ccccc2Cl)c(C)n1,inactive
21,O=C(Cn1cnc2ccccc21)N1CCN(S(=O)(=O)c2ccccc2)CC1,inactive
22,COc1cc(/C=C(\C#N)c2nc3ccccc3[nH]2)ccc1OCc1ccccc1F,inactive

row,SMILES,Potency
1,COc1ccc(CN(C(=O)c2snc(C(N)=O)c2N)C(C)C(=O)NCc2ccc(F)cc2)cc1 (centres undefined),inactive
2,[O-][n+]1onc2c1CCc1nnc(-c3ccccc3)cc1-2,39.8 µM (active)
3,COc1ccc(/N=C/C2=C(O)c3c(sc(C)c3C)N(C)S2(=O)=O)cc1,inactive
4,CCOCCCn1c(=N)c(C(=O)NCc2ccco2)cc2c(=O)n3ccccc3nc21,inactive
5,O=C(Nc1ccc([N+](=O)[O-])cc1)Nc1ccc(OC(F)F)c(Cl)c1,35.5 µM (active)
6,COc1cccc(/C=C2/SC(=S)N(CC(=O)NNC(=O)c3ccccc3OC)C2=O)c1,inactive
7,Cc1ccc(-c2nc3ccccn3c2Nc2ccc3c(c2)OCO3)cc1,35.5 µM (active)
8,N=c1c(C(=O)NCC2CCCO2)cc2c(=O)n3ccccc3nc2n1C1CCCCC1 (centres undefined),inactive
9,COc1ccc(-c2cc(C(F)(F)F)c3c(N)c(C(=O)NCCSC)sc3n2)cc1,inactive
10,CCCc1cc(NCc2ccccn2)n2c(nc3ccccc32)c1C#N,inactive
11,C[N+]1(CN2C(=O)C3C4C=CC(C4)C3C2=O)CCCCC1 (centres undefined),inactive
12,NS(=O)(=O)c1ccc(NCc2cnc3ccccc3c2)cc1,inactive
13,O=C(CN(C(=O)c1ccccc1Cl)C1CCCCC1)Nc1ccc(Cl)c([N+](=O)[O-])c1,35.5 µM (active)
14,O=c1c2ccccc2nc(-c2ccccc2)n1O,inactive
15,O=C(C=P(c1ccccc1)(c1ccccc1)c1ccccc1)c1ccccc1-c1ccccc1C(=O)C=P(c1ccccc1)(c1ccccc1)c1ccccc1,20 µM (active)
16,CCOC(=O)C1(CC2CCCCO2)CCN(S(=O)(=O)c2ccc(OC)cc2)CC1 (centres undefined),inactive
17,Clc1cccc(Cc2c(-c3ccco3)nc3ccc(Br)cn23)c1,31.6 µM (active)
18,O=C1C(=O)c2c(C(=O)c3ccccc3)coc2-c2ccccc21,35.5 µM (active)
19,NC(=O)c1ccsc1NC(=O)COC(=O)CNC(=O)c1ccc(F)cc1,inactive
20,C=CCN(c1ccccc1)S(=O)(=O)c1cccc(C(=O)Oc2ccc3c(C)cc(=O)oc3c2)c1,inactive
21,COC(=O)[C@]12CCCCC=C1N(Cc1ccc(Cl)cc1Cl)C(=O)[C@H](CC(=O)NCc1ccc(OC)c(OC)c1)C2,25.1 µM (active)
22,CCOc1ccccc1-c1nc(-c2ccc(C)nc2OC)no1,inactive

row,SMILES,Potency
1,Cc1cc(/C=C2/C(=N)N3C(c4ccccc4)=CSC3=NC2=O)c(C)n1-c1ccccc1,inactive
2,N#CC1(Nc2cccc(Br)c2)C(=O)Nc2ccccc21 (centres undefined),inactive
3,CC(=O)NC(Cc1ccccc1C)C(=O)NC1CCN(C(=O)NCc2ccccc2)CC1 (centres undefined),inactive
4,OC(c1cc(C(F)(F)F)nc2c(C(F)(F)F)cccc12)C1CCCCN1 (centres undefined),20 µM (active)
5,CCC1CCCCN1S(=O)(=O)c1ccc(C(=O)Nc2sc3c(c2C(=O)NC)CCC3)cc1 (centres undefined),inactive
6,COc1cc2c3nnc(-c4ccc(F)cc4)c-3cn(Cc3cccc(F)c3)c2cc1OC,inactive
7,COc1ccc(OC)c(/C=C2\Oc3cc(OCC(=O)N4CCC[C@H]4C(=O)O)ccc3C2=O)c1,inactive
8,Cc1ccc(S(=O)(=O)Nc2nc3n(n2)C(c2ccccc2Cl)C=C(c2ccccc2)N3)cc1 (centres undefined),inactive
9,OC1(c2ccc(F)cc2)CCN(Cc2cccnc2)CC1,inactive
10,Cc1cc(C)c2c(N)c3cccc(C)c3nc2n1,inactive
11,CC(=O)c1c(C)[nH]c(C(=O)CN2C(=O)NC(C)(CCC(C)C)C2=O)c1C (centres undefined),inactive
12,O=C(COC(=O)CCSc1ccc(Cl)cc1)NCc1ccccc1,inactive
13,O/N=C1\CCCc2ccc3ccccc3c21,inactive
14,COc1cccc(/C=C2\SC(=S)N(CCCC(=O)N3CCCCC3CCO)C2=O)c1 (centres undefined),39.8 µM (active)
15,Cc1ccc(S(=O)(=O)N2CCOCC2)cc1NC(=O)COC(=O)/C=C/c1ccco1,inactive
16,C=CCNC(=O)/C(C#N)=C/c1c(N2CCN(c3cccc(Cl)c3)CC2)nc2c(C)cccn2c1=O,inactive
17,O=C(O/N=C1\CCS(=O)(=O)c2sccc21)c1ccccc1,inactive
18,O=C(Nc1cc2c(=O)n(-c3ccc(Oc4ccccc4)cc3)ccc2oc1=O)c1ccccc1,inactive
19,Cc1cccc2cc3c(NC(=O)C(C)(C)C)nn(CC(C)C)c3nc12,inactive
20,O=C(CCS(=O)(=O)c1ccccc1)N(CCCN1CCOCC1)c1nc2ccccc2s1,39.8 µM (active)
